CRFR2-BP antag: blocks CRF-induced signaling of the CRF-BP/CRF-R2 complex | inhibition, % at 11.8 µM | HEK293 CRF-R2/CRF-BP, CRF-induced calcium fluorescence | hit rate 0.59% among 350,000;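 active means inhibition of the ligand-induced calcium signal above about 50% at the single tested concentration, limit read from the data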
TLR4 MyD88 comp: inhibitors of human TLR4-MyD88 binding; O00206+Q99836; inhibition, % at 8.4 µM; HeLa CL3-4 TLR4/MyD88 BLA complementation, FRET ratio; hit rate 0.18% among 200,000; in the data active means inhibition above about 25%
ABHD5 PLIN5 PPI: ABHD5-PLIN5 protein interaction inhibition; Split G. princeps luciferase complementation, luminescence, 4 h; inhibition, % at 4 µM; hit rate 0.78% among 360,000; Q00G26+Q8WTS1; AID 602281;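 active means inhibition above the mean inhibition across every tested compound plus 3 SD, cut at about 22% in these data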
TLR9-MyD88 inh: inhibitors of human TLR9-MyD88 binding | Q9NR96+Q99836 | CHO BLA complementation TLR9-MyD88, CCF4 FRET ratio | hit rate 0.21% among 340,000 | inhibition, % at 4.98 µM;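 active means inhibition above the mean over all tested compounds plus 3 SD, cut at about 21% in these data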
Target sequence (Q99836 whole entry, looked up): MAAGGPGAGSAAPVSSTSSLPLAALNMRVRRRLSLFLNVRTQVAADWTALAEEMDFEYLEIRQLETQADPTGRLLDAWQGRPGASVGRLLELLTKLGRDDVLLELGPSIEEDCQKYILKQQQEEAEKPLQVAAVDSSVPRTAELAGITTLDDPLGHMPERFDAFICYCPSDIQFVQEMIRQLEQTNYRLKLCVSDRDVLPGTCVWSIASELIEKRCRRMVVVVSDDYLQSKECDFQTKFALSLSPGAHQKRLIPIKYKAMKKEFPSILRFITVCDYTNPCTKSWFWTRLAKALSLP
Target sequence (Q9NR96 whole entry, looked up): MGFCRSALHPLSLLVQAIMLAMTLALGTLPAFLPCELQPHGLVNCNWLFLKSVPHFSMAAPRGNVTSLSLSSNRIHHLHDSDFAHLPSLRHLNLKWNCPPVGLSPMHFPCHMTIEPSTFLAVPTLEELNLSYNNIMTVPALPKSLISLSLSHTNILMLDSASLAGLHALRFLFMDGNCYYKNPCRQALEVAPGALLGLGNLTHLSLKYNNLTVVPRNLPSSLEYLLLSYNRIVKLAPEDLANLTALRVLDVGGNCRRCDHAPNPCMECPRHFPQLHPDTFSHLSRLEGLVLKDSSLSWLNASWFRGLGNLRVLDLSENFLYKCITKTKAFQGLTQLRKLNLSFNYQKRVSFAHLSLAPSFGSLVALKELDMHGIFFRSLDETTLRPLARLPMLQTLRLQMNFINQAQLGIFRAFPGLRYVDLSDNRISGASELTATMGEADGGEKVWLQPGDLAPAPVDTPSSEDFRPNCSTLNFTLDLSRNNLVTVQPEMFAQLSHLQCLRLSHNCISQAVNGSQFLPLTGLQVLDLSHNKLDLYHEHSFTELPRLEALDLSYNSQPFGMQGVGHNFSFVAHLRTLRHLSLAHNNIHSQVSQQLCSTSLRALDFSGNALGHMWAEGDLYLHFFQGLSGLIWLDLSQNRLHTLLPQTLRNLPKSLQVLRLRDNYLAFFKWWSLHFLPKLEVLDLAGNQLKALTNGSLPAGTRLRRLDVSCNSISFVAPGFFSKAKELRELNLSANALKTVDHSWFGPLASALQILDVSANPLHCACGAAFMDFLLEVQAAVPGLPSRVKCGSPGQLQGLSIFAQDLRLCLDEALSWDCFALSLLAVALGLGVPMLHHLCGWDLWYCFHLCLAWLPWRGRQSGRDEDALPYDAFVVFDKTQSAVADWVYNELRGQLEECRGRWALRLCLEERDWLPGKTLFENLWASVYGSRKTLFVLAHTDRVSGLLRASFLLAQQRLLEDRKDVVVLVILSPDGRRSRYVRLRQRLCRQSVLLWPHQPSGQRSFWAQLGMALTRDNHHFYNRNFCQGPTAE
NOD2 RIPK2 PPI: blocks binding of human NOD2 to RIPK2; inhibition, % at 4.98 µM; CHO BLA complementation NOD2-RIPK2, CCF4 ratio; hit rate 0.38% among 360,000; in the data active means inhibition above about 21%
HTR2A ag: agonists of mouse serotonin 5-HT2A receptor (HTR2A). CHO-K1 mHTR2A beta-arrestin complementation, luminescence; percent of 30 µM serotonin response. hit rate 0.66% among 360,000. activation, % at 7.6 µM. AID 624169. P35363;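 active means activation above a run cutoff, the mean activation of all tested compounds plus 3 SD, cut at about 14% in these data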
TLR4 MyD88 cnf: confirmation of human TLR4-MyD88 binding inhibitors. HeLa CL3-4 BLA complementation, CCF4 FRET ratio. inhibition, % at 8.4 µM. hit rate 50% among 350. shares compounds with TLR4 MyD88 comp;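 active means mean inhibition across three repeat runs above about 25% carried over from the earlier screen, limit read from the data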
BLA inhibitor ct: counter-screen for TLR4-MyD88 inhibitors: beta-lactamase reporter inhibitors. shares compounds with TLR4 MyD88 comp. HeLa BLA reporter, CCF4 FRET ratio. inhibition, % at 8.4 µM. hit rate 63% among 350;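 active means mean inhibition over three repeats above about 26% taken from the earlier screen, limit read from the data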;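 further: HeLa cells stably expressing beta-lactamase reporter as counterscreen for TLR4-MyD88 inhibitors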
TLR9-MyD88 conf: TLR9-MyD88 interaction inhibition, confirmation; CHO TLR9/MyD88 BLA complementation, CCF4 FRET ratio; AID 540250; hit rate 51% among 680; inhibition, % at 4.98 µM; shares compounds with TLR9-MyD88 inh;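 active means mean inhibition across three repeats above about 21% taken from the earlier screen, limit read from the data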;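 further: blue over green emission ratio reports constitutive TLR9 MyD88 association via BLA complementation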
BLA counter-1: beta-lactamase reporter inhibition, counter-screen artifact; shares compounds with TLR9-MyD88 inh; CHO-BLA cells, CCF4 FRET ratio, BLA reporter; hit rate 7% among 680; inhibition, % at 4.98 µM;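 active means mean inhibition above a 50% cutoff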;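 further: counterscreen of TLR9-MyD88 hits on CMV-driven BLA in CHO-K1 cells; higher means less blue over green ratio so more BLA blockade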
TLR9 CHO cytotox: CHO cell toxicity counter-screen for TLR9-MyD88 inhibitors | TLR9-MyD88 CHO cells cytotoxicity, luminescence | inhibition, % at 4.98 µM | shares compounds with TLR9-MyD88 inh | hit rate 39% among 680; in the data active means inhibition above about 11%
ABHD5 PLIN5 conf: confirmation of human ABHD5-PLIN5 interaction inhibitors; shares compounds with ABHD5 PLIN5 PPI; biochemical ABHD5-PLIN5 interaction, luminescence; inhibition, % at 4 µM; hit rate 67% among 2,200; AID 651612; in the data active means inhibition above about 23%
HNF4 split-luc: counter-screen for ABHD5-PLIN5 inhibitors: HNF4 split-luciferase | shares compounds with ABHD5 PLIN5 PPI | HNF4 dimerization, luminescence, biochemical | inhibition, % at 4 µM | hit rate 77% among 2,200;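 active means mean inhibition across replicate wells exceeding the computed hit threshold, cut at about 13% in these data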;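 further: light from luciferase halves that rejoin when HNF4 fusion proteins dimerize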
NOD2 RIPK2 conf: confirmation of human NOD2-RIPK2 interaction inhibitors. shares compounds with NOD2 RIPK2 PPI. CHO cells, NOD2-RIPK2 BLA complementation, CCF4 FRET. inhibition, % at 4.98 µM. hit rate 70% among 1,200;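 active means mean inhibition across replicates above a set limit taken from the earlier primary screen, cut at about 21% in these data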
BLA counter-2: NOD2-RIPK2 counterscreen BLA reporter activity; shares compounds with NOD2 RIPK2 PPI; CHO BLA reporter, CCF4 FRET ratio; inhibition, % at 4.98 µM; hit rate 57% among 1,200; AID 624371;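 active means mean inhibition above the low-control mean inhibition plus three low-control SD, cut at about 11% in these data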
A number is an active result; - = inactive; . = not tested or not shown. A selection: hits, their analogues and other compounds. The true share with any hit is near 2.4%.

SMILES | CRFR2-BP antag | TLR4 MyD88 comp | ABHD5 PLIN5 PPI | TLR9-MyD88 inh | NOD2 RIPK2 PPI | HTR2A ag | TLR4 MyD88 cnf | BLA inhibitor ct | TLR9-MyD88 conf | BLA counter-1 | TLR9 CHO cytotox | NOD2 RIPK2 conf | BLA counter-2 | others
O=C(/C=C/c1cn(CC(O)CN2CCCCCC2)c2ccccc12)c1cccs1 (stereo not drawn) | - | 31 | - | 47 | 47 | - | 37 | 60 | 28 | - | - | 56 | 52
COc1ccc(-c2cc(N)n(S(=O)(=O)c3c(F)c(F)c(F)c(F)c3F)n2)cc1OC | - | 27 | 30 | - | 59 | - | - | - | . | . | . | 86 | 18 | ABHD5 PLIN5 conf=50;HNF4 split-luc=-
O=c1[nH]c2ccccc2nc1/C=C/c1ccc(O)cc1 | - | 36 | - | 36 | 38 | - | 30 | 53 | - | - | - | 42 | 53
COc1cc(/C=C/C(=O)CC(=O)/C=C/c2ccc(O)c(OC)c2)ccc1O | - | 32 | 32 | 28 | 37 | - | - | 43 | 30 | - | - | 59 | 61
C(=C\c1ccccc1)/CN1CCN(C(c2cccs2)c2nnnn2-c2ccc3c(c2)OCCO3)CC1 (stereo not drawn) | . | . | - | . | - | - | . | . | . | . | . | . | .
O=C(/C=C/c1ccc[nH]1)c1ccc(F)cc1 | - | - | - | - | - | - | . | . | . | . | . | . | .
Cc1c(Cl)cnc(NC(=O)COC(=O)CNC(=O)c2ccccc2)c1Cl | - | . | - | - | - | - | . | . | . | . | . | . | .
Cc1nc(N2N=C3/C(=C/c4ccc(F)cc4)CCCC3C2c2ccc(F)cc2)sc1C(=O)N(C)C (stereo not drawn) | - | 41 | - | - | 42 | - | 37 | 65 | . | . | . | 57 | 65
CCCCNC(=O)CN1C(=O)c2cccc(N)c2C1=O | - | 38 | - | 38 | 45 | - | 27 | 48 | - | - | - | 45 | 48
CCOC(=O)CS(=O)(=O)c1nc(-c2ccccc2)cc(C(F)(F)F)n1 | - | 25 | 67 | 30 | 85 | - | - | - | 30 | - | 100 | 85 | 27 | ABHD5 PLIN5 conf=76;HNF4 split-luc=107
CCOC(=O)C1=C(CSc2nc(-c3ccccc3)ccc2C#N)OC(N)=C(C#N)C1c1cccnc1 (stereo not drawn) | - | 27 | - | - | 21 | - | - | - | . | . | . | 26 | 37
N#C/C(=C/c1ccc(-c2ccc(S(N)(=O)=O)cc2)o1)c1nc2ccccc2s1 | - | 46 | - | 47 | 39 | - | 46 | 75 | 46 | - | 24 | 71 | 71
OCc1cccc(-c2cnc3c(Nc4cccc(OC(F)(F)C(F)F)c4)nccn23)c1 | . | . | - | . | - | - | . | . | . | . | . | . | .
CCOC(=O)C1=CCN(S(=O)(=O)c2ccccc2Cl)C1c1cccc(F)c1 (stereo not drawn) | . | . | - | . | - | - | . | . | . | . | . | . | .
O=C(COc1ccccc1)NC(=S)Nc1cccc2c(O)cccc12 | - | . | - | - | - | - | . | . | . | . | . | . | .
CN1CCN(c2ncnc3c2ncn3[C@H]2CN(Cc3cccnc3)C[C@@H](CO)O2)CC1 | . | . | - | . | - | - | . | . | . | . | . | . | .
NC(=Nc1c([N+](=O)[O-])cnc2ccccc12)N1CCOCC1 | . | . | - | . | - | - | . | . | . | . | . | . | .
CN(C)c1ccc(/C=C/c2nc3ccccc3s2)cc1 | - | 45 | - | 30 | 22 | - | 44 | 68 | 46 | 59 | 26 | 57 | 70
Cc1cc(Br)cn2c(CC(C)(C)C)c(C3CCCCC3)nc12 | . | . | - | . | - | - | . | . | . | . | . | . | .
CCCS(=O)(=O)NC(=O)C1(C)CCCN(C(=O)c2ccc3c(c2)OCO3)C1 (stereo not drawn) | . | . | - | . | - | - | . | . | . | . | . | . | .
Cc1cccc(C)c1-n1c(C)cc(/C=N\Nc2ccc([N+](=O)[O-])cn2)c1C | - | 29 | - | 44 | 30 | - | 35 | 64 | 31 | - | - | 61 | 62
COc1ccc(CNC(=O)Nc2nnc([C@@H]3C[C@H](O)[C@@H](CO)O3)s2)cc1 | . | . | - | . | - | - | . | . | . | . | . | . | .
O=C(C[C@H]1C[C@@H]2c3cc(NC(=O)Nc4ccccc4F)ccc3O[C@@H]2[C@H](CO)O1)NCc1ccccn1 | - | . | - | - | - | - | . | . | . | . | . | . | .
Cc1ccc(NC(=O)CN(C)C(=O)Cn2ncc(Cl)c(Cl)c2=O)cc1 | - | 32 | - | - | 25 | - | - | - | . | . | . | 23 | -
Cc1n[nH]c(C)c1N1C(=O)c2cccc3c(Br)ccc(c23)C1=O | - | 73 | - | 48 | 57 | - | 45 | 79 | 22 | - | - | 71 | 59
CC1CCCCC1NC(=O)CN1C(=O)c2cccc(N)c2C1=O (stereo not drawn) | - | 33 | - | 38 | 47 | - | 33 | 52 | - | - | - | 42 | 48
CCc1cc2c(=O)c(-c3nc4ccccc4n3C)c(C)oc2c(CN(CC)CC)c1O | - | - | - | - | - | - | . | . | . | . | . | . | .
COc1ccc(C(C)(NC(C)=O)c2nc(-c3cnc4ccccc4c3)cs2)cc1 (stereo not drawn) | . | . | - | . | - | - | . | . | . | . | . | . | .
COC(=O)C1=CN(c2ccc(OC)cc2)C(N)=C(C#N)C1c1ccccc1F (stereo not drawn) | . | . | - | . | - | - | . | . | . | . | . | . | .
CCn1cc(/C=C(\NC(=O)c2ccc(OC)cc2)C(=O)N2CCN(C)CC2)c2ccccc21 | - | . | - | - | - | - | . | . | . | . | . | . | .

Assay outcomes: PubChem BioAssay, several laboratories
